From paper PMC11006913

Assays:
Experiment in all cases: PBM; 200 nM protein, PBS
Settings in all cases: dsDNA, one strand shown
HESX1 [1] = target: HESX1 (Homo sapiens, UniProt Q9UBX0 95-180, R165K)
SHOX [2] = target: SHOX (Homo sapiens, UniProt O15266 103-189)
ALX4 = ALX4 (Homo sapiens, UniProt Q9H161 200-286, Q225E)
HESX1 [3] = target: HESX1 (Homo sapiens, UniProt Q9UBX0 95-180)
MSX2 [4] = target: MSX2 (Homo sapiens, UniProt P35548 130-214, R199I)
ALX1 [5] = target: ALX1 (Homo sapiens, UniProt Q15699 118-204, L144V)
ALX1 (Homo sapiens, UniProt Q15699 118-204, L144V), sequence (Q15699 118-204 L144V): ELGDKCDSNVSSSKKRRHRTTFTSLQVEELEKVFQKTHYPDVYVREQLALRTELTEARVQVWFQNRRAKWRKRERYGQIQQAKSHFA

SHOX [6] = target: SHOX (Homo sapiens, UniProt O15266 103-189, R173C)
SHOX (Homo sapiens, UniProt O15266 103-189, R173C), sequence (O15266 103-189 R173C): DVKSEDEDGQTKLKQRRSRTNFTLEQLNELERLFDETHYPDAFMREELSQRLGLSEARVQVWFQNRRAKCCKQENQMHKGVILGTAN

ALX1 [7] = target: ALX1 (Homo sapiens, UniProt Q15699 118-204, L144R)
ALX1 (Homo sapiens, UniProt Q15699 118-204, L144R), sequence (Q15699 118-204 L144R): as the sequence (Q15699 118-204 L144V) above, with V27R counted along it

PROP1 [8] = target: PROP1 (Homo sapiens, UniProt O75360 56-141)
PROP1 (Homo sapiens, UniProt O75360 56-141), sequence (O75360 56-141): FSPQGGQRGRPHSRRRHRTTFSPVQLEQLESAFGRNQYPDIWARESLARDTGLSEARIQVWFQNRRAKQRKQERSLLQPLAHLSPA

HESX1 [9] = target: HESX1 (Homo sapiens, UniProt Q9UBX0 95-180, R109Q)
HESX1 (Homo sapiens, UniProt Q9UBX0 95-180, R109Q), sequence (Q9UBX0 95-180 R109Q): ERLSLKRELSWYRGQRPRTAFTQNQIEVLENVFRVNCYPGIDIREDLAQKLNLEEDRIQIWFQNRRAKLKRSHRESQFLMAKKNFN

PROP1 [10] = target: PROP1 (Homo sapiens, UniProt O75360 56-141, R99H)
PROP1 (Homo sapiens, UniProt O75360 56-141, R99H), sequence (O75360 56-141 R99H): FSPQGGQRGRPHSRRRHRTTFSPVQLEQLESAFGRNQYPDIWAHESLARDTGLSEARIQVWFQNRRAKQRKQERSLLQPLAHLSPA

ALX3 = ALX3 (Homo sapiens, UniProt O95076 139-225, L168Q)
ALX3, sequence (O95076 139-225 L168Q): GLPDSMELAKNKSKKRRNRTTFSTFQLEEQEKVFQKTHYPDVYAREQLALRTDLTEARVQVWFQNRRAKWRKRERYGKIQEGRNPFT

HESX1 [11] = target: HESX1 (Homo sapiens, UniProt Q9UBX0 95-180, P111T)
HESX1 (Homo sapiens, UniProt Q9UBX0 95-180, P111T), sequence (Q9UBX0 95-180 P111T): as the sequence (Q9UBX0 95-180 R109Q) above, with Q15R, P17T counted along it

PROP1 [12] = target: PROP1 (Homo sapiens, UniProt O75360 56-141, F88S)
PROP1 (Homo sapiens, UniProt O75360 56-141, F88S), sequence (O75360 56-141 F88S): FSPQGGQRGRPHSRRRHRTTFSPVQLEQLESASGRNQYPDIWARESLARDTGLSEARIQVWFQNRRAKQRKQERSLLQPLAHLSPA

MSX2 [13] = target: MSX2 (Homo sapiens, UniProt P35548 130-214, F161Y)
MSX2 (Homo sapiens, UniProt P35548 130-214, F161Y), sequence (P35548 130-214 F161Y): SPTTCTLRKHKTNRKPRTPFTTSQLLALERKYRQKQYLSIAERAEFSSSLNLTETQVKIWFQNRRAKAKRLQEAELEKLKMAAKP

HESX1 [14] = target: HESX1 (Homo sapiens, UniProt Q9UBX0 95-180, F115L)
HESX1 (Homo sapiens, UniProt Q9UBX0 95-180, F115L), sequence (Q9UBX0 95-180 F115L): as the sequence (Q9UBX0 95-180 R109Q) above, with Q15R, F21L counted along it

ALX1 [15] = target: ALX1 (Homo sapiens, UniProt Q15699 118-204)
ALX1 (Homo sapiens, UniProt Q15699 118-204), sequence (Q15699 118-204): as the sequence (Q15699 118-204 L144V) above, with V27L counted along it

PRRX1 [16] = target: PRRX1 (Homo sapiens, UniProt P54821 80-166, F113S)
PRRX1 (Homo sapiens, UniProt P54821 80-166, F113S), sequence (P54821 80-166 F113S): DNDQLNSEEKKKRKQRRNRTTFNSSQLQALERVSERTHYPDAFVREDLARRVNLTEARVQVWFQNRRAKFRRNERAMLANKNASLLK

PRRX1 [17] = target: PRRX1 (Homo sapiens, UniProt P54821 80-166)
PRRX1 (Homo sapiens, UniProt P54821 80-166), sequence (P54821 80-166): as the sequence (P54821 80-166 F113S) above, with S34F counted along it

HESX1 (Homo sapiens, UniProt Q9UBX0 95-180, R165K), sequence (Q9UBX0 95-180 R165K): as the sequence (Q9UBX0 95-180 R109Q) above, with Q15R, R71K counted along it
HESX1 (Homo sapiens, UniProt Q9UBX0 95-180), sequence (Q9UBX0 95-180): as the sequence (Q9UBX0 95-180 R109Q) above, with Q15R counted along it
MSX2 (Homo sapiens, UniProt P35548 130-214, R199I), sequence (P35548 130-214 R199I): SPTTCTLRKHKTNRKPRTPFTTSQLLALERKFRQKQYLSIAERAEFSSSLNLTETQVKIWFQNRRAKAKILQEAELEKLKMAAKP
ALX4, sequence (Q9H161 200-286 Q225E): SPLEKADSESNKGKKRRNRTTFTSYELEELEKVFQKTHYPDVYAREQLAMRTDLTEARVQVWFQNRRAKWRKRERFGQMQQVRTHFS
SHOX (Homo sapiens, UniProt O15266 103-189), sequence (O15266 103-189): as the sequence (O15266 103-189 R173C) above, with C71R counted along it

For CAATTAGG, the binding signal (HESX1 [1]) was 12.5 upbm affinity estimate (log intensity, higher = more binding, comparable within an allelic series), the binding signal (SHOX [2]) was 12.1 upbm affinity estimate (log intensity, higher = more binding, comparable within an allelic series) and the binding signal (ALX4) was 12.8 upbm affinity estimate (log intensity, higher = more binding, comparable within an allelic series). The binding signal (HESX1 [3]) was 12.7 upbm affinity estimate (log intensity, higher = more binding, comparable within an allelic series), the binding signal (MSX2 [4]) was 12.7 upbm affinity estimate (log intensity, higher = more binding, comparable within an allelic series) and the binding signal (ALX1 [5]) was 11.5 upbm affinity estimate (log intensity, higher = more binding, comparable within an allelic series). For the same sequence, the binding signal (SHOX [6]) was 9.72 upbm affinity estimate (log intensity, higher = more binding, comparable within an allelic series), the binding signal (ALX1 [7]) was 10.9 upbm affinity estimate (log intensity, higher = more binding, comparable within an allelic series) and the binding signal (PROP1 [8]) was 11.3 upbm affinity estimate (log intensity, higher = more binding, comparable within an allelic series). For the same sequence, the binding signal (HESX1 [9]) was 9.39 upbm affinity estimate (log intensity, higher = more binding, comparable within an allelic series), the binding signal (PROP1 [10]) was 11.5 upbm affinity estimate (log intensity, higher = more binding, comparable within an allelic series) and the binding signal (ALX3) was 10.4 upbm affinity estimate (log intensity, higher = more binding, comparable within an allelic series). For the same sequence, the binding signal (HESX1 [11]) was 11.2 upbm affinity estimate (log intensity, higher = more binding, comparable within an allelic series), the binding signal (PROP1 [12]) was 7.6 upbm affinity estimate (log intensity, higher = more binding, comparable within an allelic series) and the binding signal (MSX2 [13]) was 13.4 upbm affinity estimate (log intensity, higher = more binding, comparable within an allelic series). The binding signal (HESX1 [14]) was 7.73 upbm affinity estimate (log intensity, higher = more binding, comparable within an allelic series) and the binding signal (ALX1 [15]) was 12.1 upbm affinity estimate (log intensity, higher = more binding, comparable within an allelic series).
With CGCAATTA the binding signal (HESX1 [1]) was 11.6 upbm affinity estimate (log intensity, higher = more binding, comparable within an allelic series), the binding signal (HESX1 [3]) was 11.8 upbm affinity estimate (log intensity, higher = more binding, comparable within an allelic series) and the binding signal (MSX2 [4]) was 12.6 upbm affinity estimate (log intensity, higher = more binding, comparable within an allelic series). For the same sequence, the binding signal (HESX1 [9]) was 8.21 upbm affinity estimate (log intensity, higher = more binding, comparable within an allelic series), the binding signal (HESX1 [11]) was 10.1 upbm affinity estimate (log intensity, higher = more binding, comparable within an allelic series) and the binding signal (MSX2 [13]) was 13.4 upbm affinity estimate (log intensity, higher = more binding, comparable within an allelic series). The binding signal (HESX1 [14]) was 7.22 upbm affinity estimate (log intensity, higher = more binding, comparable within an allelic series).
GCAGGCGC was tested, and the binding signal (HESX1 [1]) was 6.11 upbm affinity estimate (log intensity, higher = more binding, comparable within an allelic series), the binding signal (HESX1 [3]) was 5.98 upbm affinity estimate (log intensity, higher = more binding, comparable within an allelic series) and the binding signal (ALX1 [5]) was 5.82 upbm affinity estimate (log intensity, higher = more binding, comparable within an allelic series). The binding signal (ALX1 [7]) was 5.84 upbm affinity estimate (log intensity, higher = more binding, comparable within an allelic series), the binding signal (HESX1 [9]) was 6.31 upbm affinity estimate (log intensity, higher = more binding, comparable within an allelic series) and the binding signal (HESX1 [11]) was 6.16 upbm affinity estimate (log intensity, higher = more binding, comparable within an allelic series). For the same sequence, the binding signal (HESX1 [14]) was 6.37 upbm affinity estimate (log intensity, higher = more binding, comparable within an allelic series) and the binding signal (ALX1 [15]) was 5.72 upbm affinity estimate (log intensity, higher = more binding, comparable within an allelic series).
In the case of CCGAGACC, the binding signal (HESX1 [1]) is reported as 6.38 upbm affinity estimate (log intensity, higher = more binding, comparable within an allelic series), the binding signal (HESX1 [3]) is reported as 6.35 upbm affinity estimate (log intensity, higher = more binding, comparable within an allelic series) and the binding signal (PROP1 [8]) is reported as 6.57 upbm affinity estimate (log intensity, higher = more binding, comparable within an allelic series). The binding signal (HESX1 [9]) was 6.45 upbm affinity estimate (log intensity, higher = more binding, comparable within an allelic series), the binding signal (PROP1 [10]) was 6.84 upbm affinity estimate (log intensity, higher = more binding, comparable within an allelic series) and the binding signal (ALX3) was 7.73 upbm affinity estimate (log intensity, higher = more binding, comparable within an allelic series). For the same sequence, the binding signal (HESX1 [11]) was 6.33 upbm affinity estimate (log intensity, higher = more binding, comparable within an allelic series), the binding signal (PROP1 [12]) was 6.43 upbm affinity estimate (log intensity, higher = more binding, comparable within an allelic series) and the binding signal (HESX1 [14]) was 6.5 upbm affinity estimate (log intensity, higher = more binding, comparable within an allelic series).
AGAGCGCG was tested, and the binding signal (HESX1 [1]) was 6.51 upbm affinity estimate (log intensity, higher = more binding, comparable within an allelic series), the binding signal (HESX1 [3]) was 6.38 upbm affinity estimate (log intensity, higher = more binding, comparable within an allelic series) and the binding signal (HESX1 [9]) was 6.56 upbm affinity estimate (log intensity, higher = more binding, comparable within an allelic series). For the same sequence, the binding signal (HESX1 [11]) was 6.61 upbm affinity estimate (log intensity, higher = more binding, comparable within an allelic series) and the binding signal (HESX1 [14]) was 6.46 upbm affinity estimate (log intensity, higher = more binding, comparable within an allelic series).
For CCTAGCTC, the binding signal (HESX1 [1]) was 6.41 upbm affinity estimate (log intensity, higher = more binding, comparable within an allelic series), the binding signal (HESX1 [3]) was 6.56 upbm affinity estimate (log intensity, higher = more binding, comparable within an allelic series) and the binding signal (HESX1 [9]) was 6.57 upbm affinity estimate (log intensity, higher = more binding, comparable within an allelic series). For the same sequence, the binding signal (HESX1 [11]) was 6.46 upbm affinity estimate (log intensity, higher = more binding, comparable within an allelic series) and the binding signal (HESX1 [14]) was 6.62 upbm affinity estimate (log intensity, higher = more binding, comparable within an allelic series).
In the case of TCCCCCCA, the binding signal (HESX1 [1]) is reported as 6.55 upbm affinity estimate (log intensity, higher = more binding, comparable within an allelic series), the binding signal (HESX1 [3]) is reported as 6.5 upbm affinity estimate (log intensity, higher = more binding, comparable within an allelic series) and the binding signal (HESX1 [9]) is reported as 6.55 upbm affinity estimate (log intensity, higher = more binding, comparable within an allelic series). For the same sequence, the binding signal (HESX1 [11]) was 6.52 upbm affinity estimate (log intensity, higher = more binding, comparable within an allelic series) and the binding signal (HESX1 [14]) was 6.55 upbm affinity estimate (log intensity, higher = more binding, comparable within an allelic series).
In the case of CCGCCCCC, the binding signal (HESX1 [1]) is reported as 6.46 upbm affinity estimate (log intensity, higher = more binding, comparable within an allelic series), the binding signal (PRRX1 [16]) is reported as 9.06 upbm affinity estimate (log intensity, higher = more binding, comparable within an allelic series) and the binding signal (HESX1 [3]) is reported as 6.33 upbm affinity estimate (log intensity, higher = more binding, comparable within an allelic series). For the same sequence, the binding signal (HESX1 [9]) was 6.51 upbm affinity estimate (log intensity, higher = more binding, comparable within an allelic series), the binding signal (HESX1 [11]) was 6.43 upbm affinity estimate (log intensity, higher = more binding, comparable within an allelic series) and the binding signal (HESX1 [14]) was 6.41 upbm affinity estimate (log intensity, higher = more binding, comparable within an allelic series). For the same sequence, the binding signal (PRRX1 [17]) was 8.75 upbm affinity estimate (log intensity, higher = more binding, comparable within an allelic series).
